Dicer processing = blocks human Dicer maturation of pre-miR-21 | Q9UPY3 | cat-ELCCA pre-miR-21 Dicer processing, chemiluminescence; active compounds read high | 47,000 tested, 6% active | AID 1347074 | z-score at 25 µM; in the data active = z-score above about 3, passing the limit was not always enough;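 note: plate controls were vehicle for no effect and no enzyme for full effect; higher signal means more uncleaved substrate so more Dicer inhibition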
Target sequence (Q9UPY3 whole entry, looked up): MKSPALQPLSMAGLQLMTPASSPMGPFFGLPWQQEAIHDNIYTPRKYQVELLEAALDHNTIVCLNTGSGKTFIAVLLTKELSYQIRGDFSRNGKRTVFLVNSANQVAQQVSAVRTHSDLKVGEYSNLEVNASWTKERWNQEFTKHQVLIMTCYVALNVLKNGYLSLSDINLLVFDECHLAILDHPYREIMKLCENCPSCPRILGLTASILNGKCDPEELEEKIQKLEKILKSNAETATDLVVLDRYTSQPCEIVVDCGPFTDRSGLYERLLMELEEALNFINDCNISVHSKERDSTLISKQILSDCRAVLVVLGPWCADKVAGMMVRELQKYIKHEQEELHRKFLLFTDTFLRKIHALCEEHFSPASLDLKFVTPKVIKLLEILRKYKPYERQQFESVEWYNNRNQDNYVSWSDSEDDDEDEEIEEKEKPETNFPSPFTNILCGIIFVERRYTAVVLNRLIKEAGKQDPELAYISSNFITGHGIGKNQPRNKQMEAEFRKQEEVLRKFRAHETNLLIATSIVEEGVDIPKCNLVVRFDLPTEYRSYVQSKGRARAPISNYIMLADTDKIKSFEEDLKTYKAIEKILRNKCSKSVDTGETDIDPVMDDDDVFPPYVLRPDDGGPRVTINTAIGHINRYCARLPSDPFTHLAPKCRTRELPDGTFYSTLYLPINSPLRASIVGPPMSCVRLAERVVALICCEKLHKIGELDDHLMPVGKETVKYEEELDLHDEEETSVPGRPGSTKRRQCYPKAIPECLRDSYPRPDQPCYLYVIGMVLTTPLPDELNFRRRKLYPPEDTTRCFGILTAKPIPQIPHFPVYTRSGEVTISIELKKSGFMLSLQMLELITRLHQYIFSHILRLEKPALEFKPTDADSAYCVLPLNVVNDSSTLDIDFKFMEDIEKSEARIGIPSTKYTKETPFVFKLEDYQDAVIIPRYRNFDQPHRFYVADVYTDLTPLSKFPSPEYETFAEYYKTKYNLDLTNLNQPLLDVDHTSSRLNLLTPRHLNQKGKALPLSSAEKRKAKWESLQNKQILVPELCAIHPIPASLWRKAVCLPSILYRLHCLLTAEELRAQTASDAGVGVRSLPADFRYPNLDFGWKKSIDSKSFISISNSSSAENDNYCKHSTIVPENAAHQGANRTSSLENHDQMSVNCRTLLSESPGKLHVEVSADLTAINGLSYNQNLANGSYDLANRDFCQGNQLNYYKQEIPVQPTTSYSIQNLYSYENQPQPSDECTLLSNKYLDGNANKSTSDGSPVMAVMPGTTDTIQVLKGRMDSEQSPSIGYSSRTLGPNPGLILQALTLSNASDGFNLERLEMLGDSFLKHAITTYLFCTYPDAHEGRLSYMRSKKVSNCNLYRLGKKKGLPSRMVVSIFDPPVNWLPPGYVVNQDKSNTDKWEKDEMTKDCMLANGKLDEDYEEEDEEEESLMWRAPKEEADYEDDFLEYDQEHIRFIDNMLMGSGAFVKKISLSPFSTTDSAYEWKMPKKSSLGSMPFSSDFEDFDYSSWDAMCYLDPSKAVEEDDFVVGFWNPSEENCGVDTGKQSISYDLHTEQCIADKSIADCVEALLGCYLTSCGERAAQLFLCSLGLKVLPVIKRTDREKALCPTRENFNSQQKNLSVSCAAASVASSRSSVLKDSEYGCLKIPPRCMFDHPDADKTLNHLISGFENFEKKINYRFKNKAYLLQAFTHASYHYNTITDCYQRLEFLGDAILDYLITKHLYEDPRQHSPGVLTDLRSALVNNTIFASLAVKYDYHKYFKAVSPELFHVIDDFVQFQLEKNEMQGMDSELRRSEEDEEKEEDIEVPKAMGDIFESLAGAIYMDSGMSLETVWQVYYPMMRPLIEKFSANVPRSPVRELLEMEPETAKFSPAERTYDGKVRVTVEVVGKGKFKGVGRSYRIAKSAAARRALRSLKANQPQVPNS
Starred values were filed as active, the others as inactive; ! = not active in a repeat. The entries come from a sample that favours hits as a whole.

SMILES | Dicer processing
CCCCCOc1ccc(OC(=O)c2sc3ncn(CC)c(=O)c3c2C)cc1 | -0.56
CC(C)CC(NC(=O)OC(C)(C)C)C(=O)NCc1ccccc1 (centres undefined) | 0.85
CCCOc1ccc(C2c3c(oc4ccccc4c3=O)C(=O)N2c2ccc(C)cn2)cc1 (centres undefined) | 2.5
CCOC(=O)/C(C#N)=C/NN(C)c1ccccc1[N+](=O)[O-] | -0.25
CCc1ccc(CN(C(=O)c2oc3ccccc3c2C)C2CCS(=O)(=O)C2)cc1 (centres undefined) | 3.6*
COc1ccc(NC(=O)CSCC(=O)O)cc1OC | -1.7
Cn1c(-c2ccc(-c3nc4ccccc4[nH]3)cc2)nc2cc(N)ccc21 | 4.7*
CCc1nn2c(N)c(C#N)cnc2c1-c1ccc(F)cc1 | -0.32
COc1ccc(NC2CC(=O)N(c3ccc(OC(C)=O)cc3)C2=O)cc1 (centres undefined) | 1.3
Nc1c(C(=O)NNC(=S)NCc2ccccc2)sc2nnc(-c3ccccc3)c(-c3ccccc3)c12 | 11
CCc1[nH]nc2c1C(c1ccc(Cl)cc1)C(C#N)=C(N)O2 (centres undefined) | -5.6
Nc1ccc(-c2nnc(Nc3ccccc3C(F)(F)F)s2)cc1 | 3.6*
CC1(C)CC(=O)c2c(oc3ccc(NS(=O)(=O)c4ccc(Cl)cc4)cc23)C1 | 2
O=C(Nc1ccc(OCc2ccccc2)cc1)Oc1ccccc1N1CCCCC1 | 4.8*
CS(=O)(=O)c1ccc2sc(NC(=O)c3cc4ccccc4o3)nc2c1 | -0.08
CC(=O)Oc1ccc2c(C)cc(=O)oc2c1 | -0.41
NC(=O)c1cc[n+](CC2=C(C(=O)O)N3C(=O)[C@@H](NC(=O)[C@@H](c4ccccc4)S(=O)(=O)[O-])[C@H]3SC2)cc1 | 3.7*!
C=CCn1c(N)cc(=O)nc1SCC(=O)Nc1ccccc1 | 0.4
O=C(NCC1CCCO1)C1Sc2nnc(-c3ccccc3)n2NC1c1ccc(Cl)cc1 (centres undefined) | 1.7
N/C(Cc1cc(Cl)cc(Cl)c1)=N\O | 0.57
Cc1ccc(-n2nnnc2-c2cnn(-c3ccccc3)c2-c2ccccc2)cc1 | 1.8
CC(C)(C)c1cc(C(=O)Oc2cncc(Cl)c2)cc(C(=O)Oc2cncc(Cl)c2)c1 | 36*
CCSCCOC(=O)C1=C(C)NC2=C(C(=O)CC(c3ccc(OC)cc3)C2)C1c1cccc(O)c1 (centres undefined) | 1.1
CCOC(=O)c1c(NC(=O)CCC(=O)O)sc(C)c1C | 2.1
Cc1sc2nc3sc(CC(=O)NCCO)cn3c(=O)c2c1C | -1.8
SMILES | Dicer processing
COC(=O)c1sccc1-c1ccc(CN2CCN(c3ccccc3)CC2)o1 | -0.35
Cc1ccc(C2CC(C(F)(F)F)n3ncc(C(=O)Nc4ccc5c(c4)OCO5)c3N2)cc1 (centres undefined) | 0
CC1(C)CC(=O)c2cnc(NC(=O)CSCC(=O)Nc3cccc(F)c3)nc2C1 | 1.1
Cc1cccc(NC(c2ccncc2)c2ccc3cccnc3c2O)c1 (centres undefined) | 0.59
Nc1nc(-c2cccc3ccccc23)cs1 | 0.36
Cc1nc2ccccn2c1-c1csc(Nc2ccc(Cl)cc2)n1 | 7.1*
FC(F)(F)c1cc(Cl)c(N/N=C2/CCCc3ccccc32)c(Cl)c1 | -0.77
Cn1cnc2cc(NCc3ccco3)ccc21 | 4.9*
Cc1ccc2c(Cl)c(C(=O)Nc3nc(C)c(C)s3)sc2c1 | 3.6*
CC(=O)Nc1scc(C)c1-c1nc2ccccc2s1 | -0.01
N#Cc1c(C(F)(F)F)cc(-c2cccs2)nc1SCc1csc(-c2cccs2)n1 | 10
CCOC(=O)c1c(NC(=O)CN(CC)CC)sc2c1CCCC2 | -0.77
FC(F)(F)c1c2c(nc3cc(C4CC4)nn13)-c1ccccc1CC2 | -0.88
ONC=Nc1cc(Cl)c(-n2cccc2)cc1Cl | -0.78
COc1ccc2[nH]c(C(=O)NCCSCc3ccc(F)cc3)cc2c1 | 0.67
CN(C)/C=C/c1nnnn1-c1ccc2ccccc2c1 | 0.13
Cc1cc(NC(=O)CSCC(=O)O)no1 | 0.06
Cn1c(=O)n(C)c2cc(S(=O)(=O)N3CCCC3)ccc21 | 3.5*
COc1cc(C2NC(=O)c3c(sc4c3CCCC4)N2)cc(Br)c1OC (centres undefined) | 4.1*
COC(=O)C(C)Sc1ncnc2c1sc1nc(N3CCOCC3)c3c(c12)CCCC3 (centres undefined) | 1.7
O=C1OC(c2ccccc2)=N/C1=C/c1ccc(OCc2ccccc2)cc1 | -0.16
O=C1C(Oc2ccc(Cl)cc2)C(c2ccc3c(c2)OCO3)N1CC1CCCO1 (centres undefined) | 0.87
COc1ccccc1C1CC(=O)Nc2nc(N)[nH]c(=O)c21 (centres undefined) | 2.8
CCc1ccc(-c2csc(Nc3ccc(S(N)(=O)=O)cc3)n2)cc1 | 7.5
NS(=O)(=O)c1cccc(C(F)(F)F)c1 | 0.12
SMILES | Dicer processing
N#Cc1ccc(C2NC(=O)c3ccccc3N2)cc1 (centres undefined) | -1.5
Cc1c(C)c(C)c(C(=O)c2ccc(Cl)cc2)c(C)c1C | 0.14
O=C(Cn1cnc2sc3c(c2c1=O)CCCC3)c1ccc(Br)cc1 | 0.05
O=C(CSc1nc2cccnc2s1)c1cccc([N+](=O)[O-])c1 | -0.8
C(=N\Nc1nnc2c(n1)[nH]c1ccccc12)/c1ccccc1 | 0.32
COC(=O)/C=C1\S/C(=N\c2ccccn2)N(c2cccc(SC)c2)C1=O | -0.02
CCC(CC)c1nc2cc(OC)c(OC)cc2c(=O)o1 | 0.71
O=c1c(Cc2ccccc2)c(O)c2cccc3c4ccccc4n1c23 | -1.5
O=C(Cn1c(=O)oc2ccccc21)Nc1nnc(SCC(=O)N2CCOCC2)s1 | 3.2*
CC(=O)/C(C=Nc1cc(C)on1)=C(\C)O | -1
CCC1CC(C)(c2csc(Nc3ccc(C)cc3)n2)OC1=O (centres undefined) | 0.11
Cc1onc(-c2c(Cl)cccc2Cl)c1NC(=O)NNc1ncccc1-n1cccc1 | 1
CCC(C)OC(=O)C(C)Oc1ccc2c(=O)c(Oc3ccc(C)cc3)coc2c1 (centres undefined) | 4.2*
CCc1cc(C(=O)c2ccc(OC)cc2)c(NC(=O)COc2ccccc2)s1 | -2.1
O=C(NCCCCCCNC(=O)NCc1ccccc1)NCc1ccccc1 | -0.41
CN1C(=O)c2cccc3c(S(=O)(=O)Nc4ccc(C(=O)O)cc4)ccc1c23 | 0.11
Cc1cc(C)nc(Nc2ccccc2O)n1 | 2.5
O=C(c1cccs1)N1CCN(c2ccnc3cc(Cl)ccc23)CC1 | 0.52
O=C(Nc1ccc(F)c(Cl)c1)c1cc2nc(-c3ccco3)cc(C(F)(F)F)n2n1 | -0.06
S=C(NCCc1ccccc1)N/N=C/c1ccccc1Cl | 1.6
Cc1ccc(C2C3=C(CC(c4ccc(Cl)cc4)CC3=O)Nc3ncnn32)cc1 (centres undefined) | 0.34
Cn1ccnc1SCC(=O)N1CCCC1 | 4.5*
O=C(O)C1CC(=O)N(c2ccccc2O)C1 (centres undefined) | -1.7
CN(C)CC1CCc2c(c3ccccc3n2C)C1=O (centres undefined) | 1.8
O=C(O)COCC(=O)NC1Cc2ccccc2C1 | -2.1
SMILES | Dicer processing
Cc1ccc(-c2cnc(NCc3ccc(Cl)cc3)n2C)cc1 | 3.2*
O=C(Nc1cccnc1Sc1ccc(Cl)cc1)c1ccccc1Cl | 0.16
Clc1ccc(OCc2nc3c4cnn(Cc5ccccc5)c4ncn3n2)cc1 | -0.75
O=C1c2cccc3cccc(c23)C(=O)N1CCCCO | 1.4
O=C1NC(=S)S/C1=C/c1ccc(Sc2ccc(C(F)(F)F)cn2)c([N+](=O)[O-])c1 | 3.4*
CC(C)(C)NC(=O)CSc1nnc(NC(=O)Cn2c(=O)oc3ccccc32)s1 | 1.6
COc1cc2c(cc1OC)C(/C=C1\SC(C(C)=O)=NN1c1ccc(C)cc1)=NCC2 | 0.71
O=c1[nH]c2ccc(S(=O)(=O)NC3CCCCC3)cc2[nH]1 | 4.7*
COc1ccc(NC(=O)c2ccc([N+](=O)[O-])o2)cc1Cl | 3.2*
CCOC(=O)c1c(NC(=O)CSc2nnc(C)c(=O)[nH]2)sc2c1CCCC2 | 3.3*
CN1C(=O)c2cccc3c(S(=O)(=O)NCCCC(=O)O)ccc1c23 | 0.78
CCOc1ccc(/C(O)=C2\C(=O)C(=O)N(c3nnc(C)s3)C2c2ccc(OC)cc2)cc1 (centres undefined) | 1.4
Cc1c(OCc2ccc(Cl)c(Cl)c2)ccc(-c2ccn[nH]2)c1O | 1.3

Source: PubChem BioAssay
